Bioassay records: PubChem, National Center for Advancing Translational Sciences (NCATS)
RE007 growth inh = less growth of the S. pombe RE007 Vpr strain; AID 651644; Potency, µM (top dose mostly 92.2 µM), for the others: at the top dose activity change, negative = less growth, hits mostly inhibitors; S. pombe RE007 Vpr strain, BacTiter-Glo ATP luminescence, 24 h; 0.21% of 360,000 active; active means well fitted falling curve with a large enough effect; inconclusive means small, poorly fitted or top-dose-only effect; inactive means no such curve, though single readings can be large or run the other way; further: nearly all actives have a fitted effect of over 50% in size
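Fission yeast RE007 carrying one integrated HIV-1 vpr copy, seeded at OD 0.01 in PMG+AL medium with 23 nL pinned compound. Grown 24 h at 30 degrees; viability read by BacTiter-Glo luminescence after 5 min.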
Lassa entry inh = Lassa virus entry inhibition. Potency, µM (highest dose often 37.9 µM), inactives show at the top dose activity change, negative = inhibition, usual class: inhibitors. Lassa virus pseudotype entry inhibition, cell reporter. 1.2% of 300,000 active. AID 540256; calls by dose curve; tested in HEK293 cells; further: nearly all actives have a fitted effect of over 50% in size
FMDV inh = blocks foot and mouth disease virus; FMDV antiviral cell-based qHTS; 1.2% of 410,000 active; Potency, µM (titrated, usually from 57.9 µM), inactives show top-dose activity change, negative = inhibition, usual class: inhibitors; AID 1159524; calls by dose curve; tested in HEK293T cells; further: read-out not given here; nearly all actives have a fitted effect of over 45% in size
MARV entry inh = inhibitors of Marburg virus binding or cell entry | AID 540276 | Marburg virus pseudotyped entry inhibition, cell reporter | Potency, µM (top dose mostly 37.8 µM), without a hit: at the top dose activity change, negative = inhibition, usual class: inhibitors | 1.8% of 300,000 active; calls by dose curve; tested in HEK293 cells
Sm TGR block = blocks Schistosoma mansoni thioredoxin glutathione reductase; purified TGR, DTNB reduction, TNB absorbance 405 nm; Potency, µM (highest dose often 114 µM), inactives show top-dose activity change, negative = inhibition, most hits filed as inhibitors; 3% of 360,000 active; AID 485364; further: nearly all actives have a fitted effect of over 60% in size
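First, TGR (20 nM dispensed) and NADPH were mixed with compound. Second, a 15 min room-temperature incubation followed. Third, further NADPH and then DTNB were added to start the reaction. Finally, TNB absorbance was monitored kinetically.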
HCV inhibitor = inhibitors of hepatitis C virus infection; Potency, µM (top dose mostly 41.8 µM), for inactives: at the highest dose activity change, negative = inhibition, actives largely listed as inhibitors; 3.4% of 340,000 active; Huh7.5.1 HCVcc-Cre infection, luciferase reporter, 44 h; AID 651820
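Infectious HCVcc-Cre (~0.5 moi) was added to cells just after compound, with cells seeded 4 h earlier at 1,000 per well. Luciferase activity after 44 h culture reported infection; substrate was incubated 15 min at room temperature before reading.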
* hit, by the source's call; ? = inconclusive; / = no result shown; [ ] = dose if it differs, or a comment. Rows were chosen to be rich in hits. Some 7.2% of all compounds tested hit in one or more screens of this group. Unless noted, the call rests on the fitted dose curve; in most records, active means well fitted curve in the direction sought with a large enough effect; inconclusive means small, poorly fitted or top-dose-only effect, or another doubt; inactive means no such curve, though single readings can be large; an effect the other way counts as inactive or inconclusive. On the % scale 0 is the no-effect control and ±100 the full control effect; potency means the concentration at half of the fitted maximal effect.

SMILES | RE007 growth inh | Lassa entry inh | FMDV inh | MARV entry inh | Sm TGR block | HCV inhibitor
CC(=O)N1CCN(c2ccc(Nc3nc(C)nc4c3oc3ccccc34)cc2)CC1 | 9.0% | 27.7% | 25.1µM* | -21.6% | 29.6% | ?
Cc1cc(=O)n(CC(=O)N2CCN(c3ccccc3F)CC2)c2c1c(C)nn2C | / | -24.3%[46.1 µM] | ? | / | 1.6% | /
Clc1cccc(CN2CCc3c([nH]c4ccccc34)C2)c1 | -23.7% | ? | -16.9% | 8.91µM* | -31.0% | ?
Cc1ccc(C(=O)N(C)CC(=O)Nc2ccc(Cl)c(C(F)(F)F)c2)cc1S(=O)(=O)N1CCCCC1 | 13.3% | / | ? | / | 0.8% | 7.94µM*
CCOc1ccc(Cn2c(CNS(=O)(=O)c3ccc(CC)cc3)nc3cccnc32)cc1 | / | 14.9%[46.1 µM] | 63.0% | / | 1.0% | /
CCOc1ccc2[nH]c(=O)c(CN(Cc3ccco3)Cc3nnnn3Cc3ccccc3)cc2c1 | 10.7% | -12.6% | -22.5% | -0.4% | 22.4µM* | ?
CC(=O)Nc1ccccc1-c1nc2ccccc2n(CC(=O)Nc2cccc(C(F)(F)F)c2)c1=O | / | ? | -5.3% | -14.1%[46.1 µM] | -7.4% | /
O=C(CNC(=O)c1ccccc1F)N/N=C/c1cc(Br)ccc1OC(=O)/C=C/c1ccco1 | 5.8% | ? | -16.6% | ? | -33.7% | 6.31µM*
CC1(C(=O)NC2CCCCCC2)CCN1C(=O)Cc1ccc(-c2ccccc2)cc1 (configuration not stated) | 18.8% | / | ? | / | / | /
CC(C)(C)c1cc(NCc2ccccn2)n2ncc(-c3ccccc3)c2n1 | -0.7% | ? | 24.7% | ? | 23.5% | 12.6µM*
CN(C)/C=N/c1c(C#N)cnn1-c1ncnc2sc(-c3ccccc3)cc12 | 1.5% | 11.2µM* | ? | ? | -17.4% | ?
CC(C)(C)c1ccc(C(=O)NC(=S)Nc2ccc(N3CCOCC3)cc2)cc1 | 10.1% | ? | -15.3% | 0.794µM* | -6.6% | 3.2%
CSc1nnc(CNC(=O)c2cccc3ccccc23)n1-c1ccccc1C | / | / | 0.5% | / | / | /
Cn1c(NCC(O)c2ccccc2)nc2c1c(=O)n(Cc1ccc(Cl)cc1)c(=O)n2C (configuration not stated) | -0.6% | -16.7% | -28.9% | -6.7% | 0.1% | ?
O=C(Nc1nc2cc3c(cc2s1)OCCO3)C1=COCCO1 | ? | / | 3.98µM* | / | 1.1% | -4.2%
O=C(/C=C/c1ccco1)Nc1ccccc1N1CCCC1 | -5.6% | / | -8.5% | / | 39.8µM* | -8.7%
COc1ccc(CCNCc2c(C(=O)O)c(C)n(Cc3ccccc3C)c2C)c(OC)c1 | / | -3.6%[46.1 µM] | -22.5% | 12.3%[46.1 µM] | -8.8% | /
CN(C)c1ncc2nc(CCc3ccccc3)c(=O)n(C[C@H]3CCCO3)c2n1 | / | / | 11.0% | / | / | /
COc1ccc(-c2ccc(NS(=O)(=O)c3cc(C)c(C)cc3C)cc2)nn1 | / | 19.0%[46.1 µM] | 55.1% | / | 9.0% | /
Cc1ccc(Nc2nc(N)nc(CCl)n2)c(C)c1 | -6.3% | / | 15.9% | / | 31.6µM* | 0.501µM*
CC(C)Oc1ccc(CNC(=O)Cn2c(=O)oc3ccccc32)cc1 | 19.5% | / | 0.0% | 22.7%[46.1 µM] | 7.9% | -27.4%
COc1ccc(N2CCN(S(=O)(=O)c3ccc(-c4cnc(C5CC5)o4)cc3)CC2)cc1 | 8.7% | ? | 0.0% | / | -1.3% | -5.3%
Cc1ccc2sc3ccc(NC(=O)c4ccccc4Cl)cc3c(=O)c2c1 | 3.2% | 1.3% | 14.7% | ? | 19.1% | 8.91µM*
CCOc1ccc(CCNC(=O)c2ccc3c(c2)nc2n3CCOC2)cc1OCC | / | 0.3%[46.1 µM] | 0.0% | / | 9.7% | /
COc1cc(CCNC2=CC(=O)c3ncccc3C2=O)ccc1O | -15.1% | ? | 39.8µM* | ? | / | ?
SMILES | RE007 growth inh | Lassa entry inh | FMDV inh | MARV entry inh | Sm TGR block | HCV inhibitor
CCCSc1ccc2nc(-c3ccccc3)cn2c1 | ? | 2.24µM* | 2.24µM* | ? | -1.3% | ?
C/C=C(\C)C(=O)Nc1cccc(C2=NOC3(C2)C[C@@H](C(N)=O)N(C(=O)/C(C)=C/C)C3)c1 (some centres not stated) | -3.5% | / | 1.7% | / | 49.9% | 5.6%
Cc1cccc(C(O)c2ncc(-c3ccccc3F)[nH]2)c1C (configuration not stated) | -26.5%[18.4 µM] | / | 64.5% | / | / | /
Cn1c(=O)c2c(nc(SCCN3CCOCC3)n2Cc2ccccc2)n(C)c1=O | -4.7% | -11.1% | -22.5% | 1.12µM* | ? | -5.4%
O=C(c1ccccc1F)N1CCN(c2ccc([N+](=O)[O-])c(NCc3cccnc3)c2)CC1 | 4.4% | -10.6% | ? | ? | 0.4% | -5.0%
Cc1ccc2c(=O)cc(C(=O)Nc3ccc(S(=O)(=O)Nc4nc(C)cc(C)n4)cc3)oc2c1 | / | 21.5%[46.1 µM] | 9.9% | 8.6%[46.1 µM] | 3.3% | /
COc1cc(NC(=O)CN(C)S(=O)(=O)c2ccc3c(c2)CCCC(=O)N3)cc(OC)c1OC | / | 24.5%[46.1 µM] | -22.1% | / | -9.9% | /
CCOC(=O)[C@]12Cc3cc(Cl)ccc3[C@H]1N(C1CCCCC1)C(=O)c1ccccc12 | ? | / | 4.47µM* | / | / | /
O=C(/C=C/c1ccco1)NC(=S)Nc1ccccc1N1CCOCC1 | 13.0% | -28.8% | ? | -27.3% | 31.6µM* | -1.6%
O=C(Nc1sc2c(c1C(=O)O)CCC2)c1ccccc1 | -26.8% | ? | 22.2% | 7.3µM* | -3.5% | 3.2%
COc1cccc(-c2nc3cc4c(cc3cc2CN(C(=O)c2csc(C)n2)C2CC2)CCC4)c1OC | / | / | 14.1µM* | / | / | /
COc1ccc(CC(=O)NCC(c2cccs2)S(=O)(=O)c2ccc(F)cc2)cc1 (configuration not stated) | / | -24.8%[46.1 µM] | -18.7% | / | ? | /
O=C(Nc1nc(-c2cccs2)cs1)C1=COCCO1 | 35.5µM* | ? | 5.0% | ? | -16.3% | ?
CCC(C)(C)n1nnnc1C(c1cccnc1)N1CCN(c2cccc(C(F)(F)F)c2)CC1 (configuration not stated) | 19.0% | ? | -29.5% | 13µM* | -2.3% | -0.3%
O=C(N/N=C/c1cccs1)c1n[nH]c2c1CCCC2 | -9.3% | 2.24µM* | -23.2% | ? | 14.5% | -28.7%
c1ccc(-c2cn3nc(-c4ccccc4)sc3n2)cc1 | 8.6% | ? | 10µM* | ? | / | ?
N=c1c2c(ncn1CCCO)Oc1c(ccc3ccccc13)C2c1ccccc1 (configuration not stated) | -10.5% | / | -27.1% | / | 11.0% | 11.2µM*
O=c1c2c3c(sc2nnn1CCCCOc1ccc(Cl)cc1)CCCC3 | / | 13.6%[46.1 µM] | -19.8% | 2.5%[46.1 µM] | 1.0% | /
CCCCNC(=O)CCCn1c(=O)c2ccccc2n(Cc2ccccc2C)c1=O | / | ? | 0.0% | ? | -3.2% | /
COc1ccc2[nH]c(C)c(CCN(Cc3cccs3)C(=S)Nc3ccc(F)cc3)c2c1 | -6.8% | / | -11.8% | / | -7.3% | 11.2µM*
CCCCCn1cc2c(c1-c1ccc(Cl)cc1)c(=O)n(C)c(=O)n2C | / | ? | 0.0% | 13.3%[46.1 µM] | 1.7% | /
OCC[C@H]1C[C@H](O)[C@@H](O)[C@]2(CCc3ccccc3CO2)O1 | -5.3% | / | -21.0% | / | -3.7% | 0.562µM*
Cc1ccccc1C(=O)c1cccn1CC(=O)NCCN1CCN(c2cccc(C)c2C)CC1 | 6.7% | ? | ? | ? | -3.3% | 11.2µM*
